Test results taken from PubChem BioAssay (Tox21).
Records with an inconclusive call do not appear. A call without a number means that no potency is given here. Where a structure was tested more than once in an assay, its records may differ in their call. Calls of active or inactive are those of the source. Calls follow the shape of the dose curve; as a rule, active = well fitted curve in the direction sought with a large enough effect in the repeat runs; inconclusive = weak or mixed curves; inactive = no such curve, though single readings can be large; an effect the other way counts as inactive or inconclusive.

Assay: qHTS RealTime-Glo MT Cell Viability Assay in HEK293 cells - 8 hour (AID 1224887); also: nearly all actives have a fitted effect of over 50% in size; also: potency is read from the fitted curve at half-maximal effect; as to activity change, negative = cytotoxicity: top concentration of the series differs between compounds
Details: RealTime-Glo luminescence; series mostly up to 76.8 µM; activity change, negative = cytotoxicity: at the top concentration
Method in brief: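 HEK293 cells mixed with RealTime-Glo reagents (NanoLuc plus cell-permeant prosubstrate) at 600 cells/well, preincubated 5 h at 37 C/5% CO2, then given 23 nL compound in DMSO. Nonlytic luminescence from viable cells was read at 0, 8, 16, 24, 32 and 40 h.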

SMILES | Potency
CC(C)(C)c1cc(Cc2cc(C(C)(C)C)c(O)c(C(C)(C)C)c2)cc(C(C)(C)C)c1O | inactive
COC(=O)c1cccnc1 | inactive
CCCCCCC=O | inactive
CCCCC(C=O)CC (stereo unspecified) | inactive
CC(O)CC(C)(C)O (stereo unspecified) | inactive
O=c1[nH]cnc2[nH]ncc12 | inactive
CCCCCCCCCCCCCCCC(=O)OC(C)C | inactive
CC(=O)OC1CC(C)OC(C)O1 (stereo unspecified) | inactive
CC1(C)NC(=O)NC1=O | inactive
Clc1ccccn1 | inactive
CC(=O)OCCOC(C)=O | inactive
CCc1ccccc1CC | inactive
CC(C)OC(=O)COc1ccc(Cl)cc1Cl | inactive
COc1ccc(N)c(C)c1 | inactive
c1ccc2c(c1)Cc1ccccc1-2 | inactive
CC(C)(Oc1ccc(CCNC(=O)c2ccc(Cl)cc2)cc1)C(=O)O | inactive
O=C1C(c2[nH]c3ccccc3c2O)=Nc2ccccc21 | inactive
O=C(OCC1CCC2OC2C1)C1CCC2OC2C1 (stereo unspecified) | inactive

SMILES | Potency
CCCCCCCCCCCCCCCCO | inactive
CCCCCCCC=O | inactive
CCOCCOCCOCCO | inactive
C[Si]1(C)O[Si](C)(C)O[Si](C)(C)O[Si](C)(C)O1 | inactive
N[C@H](Cc1c[nH]c2ccccc12)C(=O)O | inactive
O=C(O)c1ccc(S(=O)(=O)N(Cl)Cl)cc1 | 49.3 µM (active) and inactive
CC(=O)OCc1ccccc1 | inactive
COc1ccc(CCC(C)=O)cc1 | inactive
CC1(C)OC[C@@H]2O[C@@]3(C(=O)O)OC(C)(C)O[C@H]3[C@@H]2O1 | inactive
CCNC(=S)NCC | inactive
CN(C)c1ccc(O)c2c1C[C@H]1C[C@H]3[C@H](N(C)C)C(=O)C(C(N)=O)=C(O)[C@@]3(O)C(=O)C1=C2O | inactive
Cc1ccc(C(C)C)c(O)c1 | inactive
OCc1cccc(Oc2ccccc2)c1 | inactive
CCCOC(=O)c1ccccc1 | inactive
CNC(=S)N(C)C | inactive
C=CC[N+](C)(C)CC=C | inactive
NCCN1CCNCC1 | inactive
CCCCCCCCCCN | inactive

Assay: A CellTox Green Cytotoxicity Assay to monitor cytotoxicity in HEK293 cells - 16 hour (AID 1224888); also: nearly all actives have a fitted effect of over 35% in size
Details: CellTox Green fluorescence; series mostly up to 76.8 µM; activity change: at the top concentration
Method in brief: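 HEK293 cells premixed with CellTox Green dye were seeded at 600 cells/well and left 5 h at 37 C/5% CO2 before pin transfer of 23 nL compound in DMSO. Fluorescence from dye bound to dead-cell DNA was read during 40 h treatment.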

SMILES | Potency | activity change
CC(C)(C)c1cc(Cc2cc(C(C)(C)C)c(O)c(C(C)(C)C)c2)cc(C(C)(C)C)c1O | inactive | 
COC(=O)c1cccnc1 | inactive | 
CCCCCCC=O | inactive | 
CCCCC(C=O)CC (stereo unspecified) | inactive | 
CC(O)CC(C)(C)O (stereo unspecified) | inactive | 
O=c1[nH]cnc2[nH]ncc12 | inactive | 
CCCCCCCCCCCCCCCC(=O)OC(C)C | inactive | 
CC(=O)OC1CC(C)OC(C)O1 (stereo unspecified) | inactive | 
CC1(C)NC(=O)NC1=O | inactive | 
Clc1ccccn1 | inactive | 
CC(=O)OCCOC(C)=O | inactive | 
CCc1ccccc1CC | inactive | 
CC(C)OC(=O)COc1ccc(Cl)cc1Cl | inactive | 
COc1ccc(N)c(C)c1 | inactive | 
c1ccc2c(c1)Cc1ccccc1-2 | inactive | 
CC(C)(Oc1ccc(CCNC(=O)c2ccc(Cl)cc2)cc1)C(=O)O | inactive | 
O=C1C(c2[nH]c3ccccc3c2O)=Nc2ccccc21 | inactive | 
O=C(OCC1CCC2OC2C1)C1CCC2OC2C1 (stereo unspecified) | inactive | 
CCCCCCCCCCCCCCCCO | inactive | 

SMILES | Potency | activity change
O=C(O)Cn1c(=O)n(Cc2ccc(Br)cc2F)c(=O)c2ccc(Cl)cc21 | inactive | 
CCCCCCCC=O | inactive | 
C[C@]12CCC(=O)C=C1CC[C@@H]1[C@@H]2[C@@H](O)C[C@@]2(C)[C@H]1CC[C@]2(O)C(=O)CO | inactive | 
CCOCCOCCOCCO |  | 6.07% (inactive)
C[Si]1(C)O[Si](C)(C)O[Si](C)(C)O[Si](C)(C)O1 | inactive | 
N[C@H](Cc1c[nH]c2ccccc12)C(=O)O | inactive | 
O=C(O)c1ccc(S(=O)(=O)N(Cl)Cl)cc1 | inactive | 
CC(=O)OCc1ccccc1 | inactive | 
COc1ccc(CCC(C)=O)cc1 | inactive | 
CC1(C)OC[C@@H]2O[C@@]3(C(=O)O)OC(C)(C)O[C@H]3[C@@H]2O1 | inactive | 
CCNC(=S)NCC | inactive | 
CN(C)c1ccc(O)c2c1C[C@H]1C[C@H]3[C@H](N(C)C)C(=O)C(C(N)=O)=C(O)[C@@]3(O)C(=O)C1=C2O | inactive | 
Cc1ccc(C(C)C)c(O)c1 | inactive | 
OCc1cccc(Oc2ccccc2)c1 | inactive | 
CCCOC(=O)c1ccccc1 | inactive | 
CNC(=S)N(C)C |  | -2.57% (inactive)
C=CC[N+](C)(C)CC=C | inactive | 
NCCN1CCNCC1 | inactive | 
CCCCCCCCCCN | inactive | 

Assay: qHTS RealTime-Glo MT Cell Viability Assay in HepG2 cells - 0 hour (AID 1224889); also: nearly all actives have a fitted effect of over 50% in size
Details: RealTime-Glo luminescence; series mostly up to 76.8 µM; activity change, negative = cytotoxicity: at the top concentration
Method in brief: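 Real-time, nonlytic viability: 600 HepG2 cells/well mixed with NanoLuc enzyme plus prosubstrate; 5 h settle, compound (DMSO) added by pintool; luminescence monitored over 40 h at 37 C.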

SMILES | Potency
CC(C)(C)c1cc(Cc2cc(C(C)(C)C)c(O)c(C(C)(C)C)c2)cc(C(C)(C)C)c1O | inactive
COC(=O)c1cccnc1 | inactive
CCCCCCC=O | inactive
CCCCC(C=O)CC (stereo unspecified) | inactive
CC(O)CC(C)(C)O (stereo unspecified) | inactive
O=c1[nH]cnc2[nH]ncc12 | inactive
CCCCCCCCCCCCCCCC(=O)OC(C)C | inactive
CC(=O)OC1CC(C)OC(C)O1 (stereo unspecified) | inactive
CC1(C)NC(=O)NC1=O | inactive
Clc1ccccn1 | inactive
CC(=O)OCCOC(C)=O | inactive
CCc1ccccc1CC | inactive
CC(C)OC(=O)COc1ccc(Cl)cc1Cl | inactive
COc1ccc(N)c(C)c1 | inactive
c1ccc2c(c1)Cc1ccccc1-2 | inactive
CC(C)(Oc1ccc(CCNC(=O)c2ccc(Cl)cc2)cc1)C(=O)O | inactive
O=C1C(c2[nH]c3ccccc3c2O)=Nc2ccccc21 | inactive
O=C(OCC1CCC2OC2C1)C1CCC2OC2C1 (stereo unspecified) | inactive
CCCCCCCCCCCCCCCCO | inactive

SMILES | Potency
O=C(O)Cn1c(=O)n(Cc2ccc(Br)cc2F)c(=O)c2ccc(Cl)cc21 | inactive
CCCCCCCC=O | inactive
CCOCCOCCOCCO | inactive
C[Si]1(C)O[Si](C)(C)O[Si](C)(C)O[Si](C)(C)O1 | inactive
N[C@H](Cc1c[nH]c2ccccc12)C(=O)O | inactive
O=C(O)c1ccc(S(=O)(=O)N(Cl)Cl)cc1 | inactive
CC(=O)OCc1ccccc1 | inactive
COc1ccc(CCC(C)=O)cc1 | inactive
CC1(C)OC[C@@H]2O[C@@]3(C(=O)O)OC(C)(C)O[C@H]3[C@@H]2O1 | inactive
CCNC(=S)NCC | inactive
CN(C)c1ccc(O)c2c1C[C@H]1C[C@H]3[C@H](N(C)C)C(=O)C(C(N)=O)=C(O)[C@@]3(O)C(=O)C1=C2O | inactive
Cc1ccc(C(C)C)c(O)c1 | inactive
OCc1cccc(Oc2ccccc2)c1 | inactive
CCCOC(=O)c1ccccc1 | inactive
CNC(=S)N(C)C | inactive
C=CC[N+](C)(C)CC=C | inactive
NCCN1CCNCC1 | inactive
CCCCCCCCCCN | inactive
